Test system: T1, HASPIN
T1 construct: gene GSG2
Conditions: concentration: 1 μM, replicates: in singlicate; n = 1
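Note: KINOMEscan kinase panel screen.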

| SMILES | %Inh |
| --- | --- |
| C[C@@H]1CC[C@H](C(=O)NC2CCCCC2)CN1c1cc(-c2ccc3c(N)n[nH]c3c2)nc(N)n1 [GSK2291363] | 2% |
| Cc1nc(N(C)[C@H]2CN(C(=O)CC#N)CC[C@H]2C)c2cc[nH]c2n1 | 0% |
| Nc1nccc2scc(-c3ccc4c(c3)CCN4C(=O)Cc3ccccc3)c12 [GSK2576924] | 0% |
| COc1cc(OC)cc(-c2cc3cnc(N)nc3nc2NC(=O)NC(C)(C)C)c1 | 0% |
| O=C(Nc1n[nH]c2cc(-c3ccccc3F)ccc12)C1CC1 [SB-733371] | 22% |
| CCCNC(=O)Nc1ccc(Oc2ncnc3ccn(C)c23)cc1 | 41% |
| COc1cc2ncn(-c3cc(OCc4ccncc4Br)c(C(N)=O)s3)c2cc1OC [GW854278] | 5% |
| Cc1nn2c(=O)cc(N3CCOCC3)nc2n1Cc1cccc(Cl)c1Cl [GSK2342769] | 8% |
| Cc1c(Cn2c(C)nn3c(=O)cc(N4CCO[C@H](C)C4)nc23)cccc1C(F)(F)F [GSK2373690] | 0% |
| COc1cc2nccc(Nc3ccc(OCc4ccc(NC(C)=O)cc4)cc3)c2cc1OC.Cl [GW440135] | 18% |
| Cc1cccc(-c2nc(Nc3ccc4c(cnn4C)c3)c3ccccc3n2)n1 [GW876731] | 11% |
| CCCC(=O)Nc1n[nH]c2ncc(-c3cccc4ccccc34)cc12 [SB-642057] | 0% |
| FC(F)(F)c1ccc(-c2ncn(CCCN3CCOCC3)c2-c2ccncc2)cc1 [SB-217780] | 11% |
| OCCCNc1nccc(-c2c(-c3cccc(C(F)(F)F)c3)nn3cc(C(F)(F)F)ccc23)n1 [GW630813] | 21% |
| COc1cc(Nc2nccc(N3CCC(NC(=O)C4COc5ccccc5O4)C3)n2)cc(OC)c1OC (centres unmarked) [GSK1379761] | 55% |
| CCc1ccc(-c2ccc3c(c2)-c2nn(C)cc2S(=O)(=O)N3C)cc1 | 23% |
| COc1cc(Nc2nccc(N3CCC(NC(=O)C(C)c4ccc(Cl)cc4)C3)n2)cc(OC)c1OC (centres unmarked) [GSK1379757] | 21% |
| CCS(=O)c1ccc(-c2coc3ccc(-c4nnc(C)o4)cc23)cc1 (centres unmarked) | 17% |
| O=C1NC(=O)C(c2ccccc2)=C1Nc1cccc(O)c1 [SB-390534] | 6% |

| SMILES | %Inh |
| --- | --- |
| COc1cccc(-n2cnc3c(N)ncnc32)c1 [SKF-97416] | 0% |
| COc1cc2ncn(-c3cc(OCc4ccncc4)c(C(N)=O)s3)c2cc1OC [GSK336313] | 0% |
| COC(=O)c1c(-c2ccccc2)c2cc(Br)ccc2c(=O)n1Cc1ccc(S(C)(=O)=O)cc1 | 31% |
| Nc1ncnc2c1ncn2-c1cccc(F)c1 [SKF-97560] | 45% |
| Nc1n[nH]c2nnc(-c3ccccc3)c(-c3ccccc3)c12 [GW554060] | 10% |
| Cc1ccc(-c2ccc3c(ccc4sc5c(c43)NC[C@@H](C)N=C5N(C)C)n2)cn1 | 23% |
| COc1cc2ncn(-c3cc(OCc4ccc(S(C)(=O)=O)cc4)c(C(N)=O)s3)c2cc1OC [GW869979] | 40% |
| Cl.NS(=O)(=O)c1cccc(Nc2cc(-c3ccc(F)cc3)n[nH]2)c1 [GW824645] | 51% |
| COc1cccc(C2=C(N(C)c3ccccc3)C(=O)NC2=O)c1 [SB-334865] | 2% |
| CCn1c(-c2ccoc2)nc2cnccc21 [SB-733887] | 37% |
| COc1cc2nccc(Nc3cccc(Oc4ccccc4)c3)c2cc1OC.Cl [GW284543] | 11% |
| CCC(=O)c1c(-c2ccccc2)c2cc(Cl)ccc2c(=O)n1Cc1cc(S(C)(=O)=O)n(CC(N)=O)n1 | 0% |
| CCn1c(-c2nonc2N)nc2ccccc21 [SB-693162/GW549034] | 0% |
| CN(C)c1cc(-c2ccc3c(N)n[nH]c3c2)nc(N)n1 [GSK2219329] | 0% |
| Cc1ccccc1COc1cc(-n2cnc3cc(Cl)ccc32)sc1C(N)=O [GW813349] | 16% |
| Cl.c1ccc(Cn2cnc3cc(Nc4ncnc5ccccc45)ccc32)cc1 [GW272142] | 0% |
| Nc1ncnc2c1ncn2-c1cccc2ccccc12 [SKF-97184] | 60% |
| COc1ccc(CNC(=O)NC2CCN(c3ccnc(Nc4ccc(F)cc4)n3)C2)cc1 (centres unmarked) [GSK1379706] | 32% |

Test system: HCK
Conditions: concentration: 1 μM, replicates: in singlicate; n = 1

| SMILES | %Inh |
| --- | --- |
| C[C@@H]1CC[C@H](C(=O)NC2CCCCC2)CN1c1cc(-c2ccc3c(N)n[nH]c3c2)nc(N)n1 [GSK2291363] | 0% |
| Cc1nc(N(C)[C@H]2CN(C(=O)CC#N)CC[C@H]2C)c2cc[nH]c2n1 | 0% |
| Nc1nccc2scc(-c3ccc4c(c3)CCN4C(=O)Cc3ccccc3)c12 [GSK2576924] | 0% |
| COc1cc(OC)cc(-c2cc3cnc(N)nc3nc2NC(=O)NC(C)(C)C)c1 | 0% |
| O=C(Nc1n[nH]c2cc(-c3ccccc3F)ccc12)C1CC1 [SB-733371] | 0% |
| CCCNC(=O)Nc1ccc(Oc2ncnc3ccn(C)c23)cc1 | 7% |
| COc1cc2ncn(-c3cc(OCc4ccncc4Br)c(C(N)=O)s3)c2cc1OC [GW854278] | 3% |
| Cc1nn2c(=O)cc(N3CCOCC3)nc2n1Cc1cccc(Cl)c1Cl [GSK2342769] | 0% |
| Cc1c(Cn2c(C)nn3c(=O)cc(N4CCO[C@H](C)C4)nc23)cccc1C(F)(F)F [GSK2373690] | 0% |
| COc1cc2nccc(Nc3ccc(OCc4ccc(NC(C)=O)cc4)cc3)c2cc1OC.Cl [GW440135] | 0% |
| Cc1cccc(-c2nc(Nc3ccc4c(cnn4C)c3)c3ccccc3n2)n1 [GW876731] | 0% |
| CCCC(=O)Nc1n[nH]c2ncc(-c3cccc4ccccc34)cc12 [SB-642057] | 1% |
| FC(F)(F)c1ccc(-c2ncn(CCCN3CCOCC3)c2-c2ccncc2)cc1 [SB-217780] | 8% |
| OCCCNc1nccc(-c2c(-c3cccc(C(F)(F)F)c3)nn3cc(C(F)(F)F)ccc23)n1 [GW630813] | 0% |
| COc1cc(Nc2nccc(N3CCC(NC(=O)C4COc5ccccc5O4)C3)n2)cc(OC)c1OC (centres unmarked) [GSK1379761] | 0% |
| CCc1ccc(-c2ccc3c(c2)-c2nn(C)cc2S(=O)(=O)N3C)cc1 | 2% |
| COc1cc(Nc2nccc(N3CCC(NC(=O)C(C)c4ccc(Cl)cc4)C3)n2)cc(OC)c1OC (centres unmarked) [GSK1379757] | 11% |
| CCS(=O)c1ccc(-c2coc3ccc(-c4nnc(C)o4)cc23)cc1 (centres unmarked) | 33% |
| O=C1NC(=O)C(c2ccccc2)=C1Nc1cccc(O)c1 [SB-390534] | 6% |

| SMILES | %Inh |
| --- | --- |
| COc1cccc(-n2cnc3c(N)ncnc32)c1 [SKF-97416] | 8% |
| COc1cc2ncn(-c3cc(OCc4ccncc4)c(C(N)=O)s3)c2cc1OC [GSK336313] | 0% |
| COC(=O)c1c(-c2ccccc2)c2cc(Br)ccc2c(=O)n1Cc1ccc(S(C)(=O)=O)cc1 | 9% |
| Nc1ncnc2c1ncn2-c1cccc(F)c1 [SKF-97560] | 0% |
| Nc1n[nH]c2nnc(-c3ccccc3)c(-c3ccccc3)c12 [GW554060] | 0% |
| Cc1ccc(-c2ccc3c(ccc4sc5c(c43)NC[C@@H](C)N=C5N(C)C)n2)cn1 | 14% |
| COc1cc2ncn(-c3cc(OCc4ccc(S(C)(=O)=O)cc4)c(C(N)=O)s3)c2cc1OC [GW869979] | 0% |
| Cl.NS(=O)(=O)c1cccc(Nc2cc(-c3ccc(F)cc3)n[nH]2)c1 [GW824645] | 13% |
| COc1cccc(C2=C(N(C)c3ccccc3)C(=O)NC2=O)c1 [SB-334865] | 0% |
| CCn1c(-c2ccoc2)nc2cnccc21 [SB-733887] | 0% |
| COc1cc2nccc(Nc3cccc(Oc4ccccc4)c3)c2cc1OC.Cl [GW284543] | 44% |
| CCC(=O)c1c(-c2ccccc2)c2cc(Cl)ccc2c(=O)n1Cc1cc(S(C)(=O)=O)n(CC(N)=O)n1 | 24% |
| CCn1c(-c2nonc2N)nc2ccccc21 [SB-693162/GW549034] | 0% |
| CN(C)c1cc(-c2ccc3c(N)n[nH]c3c2)nc(N)n1 [GSK2219329] | 0% |
| Cc1ccccc1COc1cc(-n2cnc3cc(Cl)ccc32)sc1C(N)=O [GW813349] | 11% |
| Cl.c1ccc(Cn2cnc3cc(Nc4ncnc5ccccc45)ccc32)cc1 [GW272142] | 0% |
| Nc1ncnc2c1ncn2-c1cccc2ccccc12 [SKF-97184] | 7% |
| COc1ccc(CNC(=O)NC2CCN(c3ccnc(Nc4ccc(F)cc4)n3)C2)cc1 (centres unmarked) [GSK1379706] | 0% |
